Rows were chosen to be rich in hits. Some 12% of all compounds tested hit in one or more screens of this group.
CHX counter: Cycloheximide Counterscreen for Small Molecule Inhibitors of Shiga Toxin; cell reporter, cycloheximide protein synthesis inhibition counterscreen; max response, %; 300,000 tested, 12% active; AID 2314, 2010; in the data active means max response mostly above about 13%, no sharp cut-off; inactive means mostly below about 14%; further: read at 38.3 µM for the half of the compounds with a filed dose
SARS PLpro yeast: qHTS of Yeast-based Assay for SARS-CoV PLP. S. cerevisiae expressing SARS-CoV PLpro, growth rescue. Potency, µM (series often up to 32.9 µM), most hits filed as activators. 330,000 tested, 0.19% active; further: nearly all actives have a fitted effect of over 55% in size
Shiga inhibitor: A qHTS for Small Molecule Inhibitors of Shiga Toxin; AID 2315, 2010; inhibition, % at 38.7 µM; Vero cells, Shiga toxin protein synthesis inhibition reporter; 290,000 tested, 9.2% active; in the data active means inhibition mostly above about 28%, no sharp cut-off; inactive means mostly below about 43%
NS1 function inh: qHTS Assay for Inhibitors of Influenza NS1 Protein Function | Potency, µM (series often up to 46.1 µM) | 270,000 tested, 0.4% active | AID 2326, 2010; further: actives are rising curves; nearly all actives have a fitted effect of over 50% in size
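A cell-based growth assay was used: compounds that relieve NS1-induced slow growth of budding yeast raise OD600. Assay medium was yeast nitrogen base with ammonium sulphate and -URA supplement, pH 6.0, with 2% galactose.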
Hits are given with their value; i = inactive; ? = inconclusive; nt = no result shown; + = active, no number; [ ] = remark or other dose. Unless noted, the call rests on the fitted dose curve.

SMILES | CHX counter | SARS PLpro yeast | Shiga inhibitor | NS1 function inh
COc1cccc(N(C(=O)CNC(=O)c2ccco2)C(C(=O)NC2CCCC2)c2cccnc2)c1 (centres undefined) | i | i | i | i
CC(=O)Nc1ccc(C(=O)OCCC(C)C)cc1 | 24 | i | 84 | i
COc1ccc(N2CCN(C(=O)c3cc4cc(Cl)ccc4[nH]3)CC2)cc1 | 19.2 | i | i | i
COc1ccc(NC(=S)Nc2ccc3nccnc3c2)cc1 | 31 | i | 54 | i
CCN(CC)S(=O)(=O)c1ccc(N2CCOCC2)c(NS(=O)(=O)c2ccc(C)c(C)c2)c1 | i | i | i | i
COc1ccc(-c2nc3ccc(N4CCCC4)cc3c(=O)[nH]2)cc1OC | i | i | i | i
CCn1nc(NC(=O)C2CCCO2)c2cc3cc(C)ccc3nc21 (centres undefined) | i | i | i | i
O=C(NCCC1=CCCCC1)NC1CCCCC1 | 45 | i | 72 | i
COc1ccc(C(=O)N/N=C(/C)c2ccc(N3CCCCC3)cc2)cc1 | 30.4 | i | 74.3 | i
CCCc1c(C(=O)Nc2cc(C(C)(C)C)on2)cnn1-c1ccccc1 | i | i | i | i
CCN(CC)c1ccc2cc(-c3nc(-c4ccc(OC)cc4)cs3)c(=O)oc2c1 | i | i | i | i
O=C(NCCN1CCOCC1)c1cc(Cl)ccc1[N+](=O)[O-] | i | i | i | i
Cc1cc(-c2ccccc2)nc(N/N=C/c2ccccc2)n1 | 32 | i | 55 | i
COc1cccc(-c2ccc(NC(=O)C3CCCN(Cc4cnc(C)n4C)C3)cc2)c1 (centres undefined) | i | i | i | i
O=C(N/N=C/c1cn(Cc2ccccc2)c2ccccc12)c1cccnc1 | i | i | i | i
CCOc1ccc(-c2c(=O)n(OCc3nc4ccccc4[nH]3)c3ccccc3[n+]2[O-])cc1 | i | i | 31.6 | i
COc1ccc(/C=C/c2c(-c3ccc(OC)cc3)oc3cccnc23)cc1 | 16 | i | 31 | i
O=C(CSc1nnc(-c2ccco2)o1)c1ccccc1 | 33 | i | i | i
O=C(COc1ccccc1F)Nc1ccc2c(c1)CCC2 | nt | i | nt | nt
CC(NC(=O)Nc1ccc(Cl)cc1)c1ccccc1 (centres undefined) | i | i | i | i
Cn1c(Cc2ccccc2)nnc1SCC(=O)NCCc1ccccc1 | i | i | i | nt
COc1ccc(-c2csc(N(C)C(=O)c3cccs3)n2)cc1 | 22 | i | 33 | i
Cc1ccc2c(COC(=O)CNC(=O)c3ccccc3)cc(=O)oc2c1 | 35.7 | ? | i | i
COc1ccc(NC(=O)C2=Cc3cccc(OC)c3OC2)cc1 | 31 | i | 60 | i
CC(C)CC(=O)NC(=S)Nc1ccc(NC(=O)c2ccco2)cc1 | i | i | i | i
SMILES | CHX counter | SARS PLpro yeast | Shiga inhibitor | NS1 function inh
Cc1cnc(C(=O)OCC(=O)NC(C)CCc2ccccc2)cn1 (centres undefined) | i | i | i | nt
COc1ccc(S(=O)(=O)N(C)CC(=O)NCc2cccnc2)cc1Cl | i | i | i | i
CCC(C)(C)C1CCC(=NNC(=S)Nc2ccccc2)CC1 (centres undefined) | i | i | i | nt
C[N+](C)(C)C(C1=CCCC1=O)c1ccccc1 (centres undefined) | nt | nt | nt | i
Cc1ccc(-c2nnc(SCc3nc(N)nc(Nc4ccccc4C)n3)n2N)cc1 | i | i | i | i
CCOC(=O)C1(CCCc2ccccc2)CCN(C(=O)CCc2cnccn2)CC1 | i | i | i | i
S=C(Nc1ccccc1)Nc1nc2ccccc2n1CCOc1ccc(Br)cc1 | 34 | ? | 44 | i
Cc1ccc(C(=O)CSc2nnc3ccccn23)c(C)c1 | 27 | i | i | i
O=C(NCc1ccc2c(c1)OCO2)Nc1ccc(Cl)cc1 | 25 | i | i | i
CC1(C)CC(=O)C(CC(=O)Nc2cc(C(F)(F)F)ccc2Cl)C(=O)C1 | i | i | i | nt
c1ccc(CN=C2NN=C(c3cc4ccccc4o3)CS2)cc1 | 26 | i | 44 | i
O=C(c1ccco1)N1CCN(Cc2ccc(F)cc2)CC1 | i | i | i | i
CC(C)CSc1nnc2c(n1)[nH]c1ccccc12 | 32 | i | i | i
Cc1ccccc1/C=N\NC(=O)c1csnn1 | 60 | i | 112 | i
Cc1ccc(NC(=O)Nc2cnccn2)cc1 | 63 | i | 72 | i
C/C(=N\NC(=O)c1c[nH]c2ccccc12)c1ccc(C)s1 | 25 | i | i | i
Cc1nc(Cl)c2c(n1)NC1=C(O2)C(=O)CCC1 | 21 | i | i | i
Cc1ccc(NC(=S)NNC(=O)c2c(Cl)c(C)nn2C)cc1 | i | i | i | i
Cc1cccc(OCCn2c(-c3ccco3)nc3ccccc32)c1 | 26 | i | i | i
COc1ccc(NC(=O)NNC(=O)c2cc3ccccc3cc2O)cc1 | i | i | i | i
COc1cc(OC)c(Cl)cc1N | i | i | i | i
COc1cc(/C=C/C(=O)c2ccc(C)c([N+](=O)[O-])c2)cc(OC)c1O | i | i | i | i
O=c1[nH]c(/C=C/c2cccc3ccccc23)nc2ccccc12 | i | i | i | i
CCS(=O)(=O)n1nc(-c2ccccc2)nc1SC | i | i | i | i
Cc1c(C(=O)O)cnc2cc(-c3ccc(Cl)cc3)nn12 | 16 | i | i | i
SMILES | CHX counter | SARS PLpro yeast | Shiga inhibitor | NS1 function inh
COC(=O)C(C)Oc1ccc2cc(-c3ccccc3)c(=O)oc2c1 (centres undefined) | i | nt | i | i
Cc1ccc2nc(-c3ccc(NC(=O)Cc4cccs4)cc3)[nH]c2c1 | 30 | i | i | i
O=C(CCS(=O)(=O)c1ccc(F)cc1)N1CCOCC1 | 14.5 | i | 46.0 | i
O=C(CCNC(=O)C1CCN(S(=O)(=O)c2ccc(F)cc2)CC1)Nc1nccs1 | i | i | i | i
Clc1ccc(Nc2ncnc3c2cnn3-c2ccccc2)cc1 | 41.8 | i | 58.2 | i
O=C(CSc1ccc(F)cc1)Nc1ccc(C2SCCS2)cc1 | 34.6 | i | 85.3 | i
O=C(/C=C\NCC(=O)c1ccccc1)c1ccc(F)cc1 | 28 | i | i | i
Cc1c(CCO)c(=O)[nH]n1C(=O)c1ccc(F)cc1 | 24 | i | 65 | i
COc1cc(NC(=S)NCCCN2CCOCC2)cc(OC)c1 | i | i | i | i
Cc1ccc(S(=O)(=O)Nc2cccc3ccc[n+](C)c23)cc1 | i | nt | i | nt
O=C(CNc1cc(S(=O)(=O)N2CCCC2)ccc1OCC(F)(F)F)Nc1ccc(SC(F)F)cc1 | 21 | i | i | i
Cc1cc(C)c(C(=O)CC(=O)c2ccccc2Cl)c(O)c1 | 22.1 | i | i | i
CN(CC(=O)Nc1ccccc1Cl)C(=O)COC(=O)c1ccccc1[N+](=O)[O-] | nt | i | nt | nt
O=C(COc1ccc(Cl)cc1Br)N1CCN(c2ncccn2)CC1 | nt | i | nt | nt
COc1cc(/C=N/NC(N)=O)cc(Br)c1OCc1ccc(C)cc1 | i | i | i | i
CC(=O)N1CCN(C(=O)c2ccco2)CC1 | i | i | i | i
COc1ccc(CC(=O)NCC(=O)N/N=C(/C)c2ccco2)cc1 | i | i | i | nt
COc1cccc(OC)c1OCCN1CCN(C(c2ccccc2)c2ccccc2)CC1 | i | i | i | i

Screening results: PubChem BioAssay, National Center for Advancing Translational Sciences (NCATS)
